Luc counter = Counterscreen for Luciferase (Kinase-Glo TM) Inhibition; Luciferin 4-monooxygenase (Photuris pensylvanica), Q27757; Kinase-Glo luciferase, ATP luminescence, 8 min; Potency, µM (top dose mostly 38.3 µM), inactives show at the top dose activity change, negative = inhibition, hits mostly inhibitors; 0.28% of 200,000 active; AID 1379, 2008; further: on the % scale 0 is the no-effect control and ±100 the full control effect; nearly all actives have a fitted effect of over 60% in size
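Light output from Kinase-Glo luciferase with luciferin and 10 uM ATP in 50 mM imidazole pH 7.2, KCl, MgCl2, Tween 20, BSA; compound pin-delivered, 8-min ambient incubation, then luminescence read.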
Rab9 prom act = qHTS Assay for Rab9 Promoter Activators. AID 485297, 2010. Potency, µM (titrated, usually from 9.22 µM), inactives show top-dose activation, negative = inhibition, usual class: activators. 2.8% of 320,000 active. Huh7 Rab9 promoter-luciferase reporter, luminescence, 24 h; further: % of control where 0% means no effect; nearly all actives have a fitted effect of over 60% in size
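Huh7 reporter line, Rab9 promoter upstream of luciferase. Compound exposure 24 h at 37 °C in reduced-serum medium with 10% FBS. Read-out: luminescence.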
NPC1 prom act = qHTS Assay for NPC1 Promoter Activators; 2.4% of 320,000 active; Potency, µM (top dose mostly 9.22 µM), without a hit: top-dose activation, usual class: activators; Huh7 NPC1 promoter luciferase reporter, 24 h; further: % of control where 0% means no effect; nearly all actives have a fitted effect of over 60% in size
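Huh7 cells stably carrying NPC1 promoter–luciferase, plated in Opti-MEM with 10% FBS for 2 h, were exposed to compound in DMSO for 24 h at 37 °C; luciferase reagent was added for 10 min and luminescence read.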
ELG1 genotoxic = qHTS screen for small molecules that induce genotoxicity in human embryonic kidney (HEK293T) cells expressing luciferase-tagged ELG1; HEK293T ELG1-luciferase reporter, luminescence, 16 h; Potency, µM (series often up to 46 µM), without a hit: top-dose activity change, positive = activation, most hits filed as activators; 1.3% of 330,000 active; AID 504466, 2011; further: % of control where 0% means no effect; nearly all actives have a fitted effect of over 60% in size
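16 hr compound incubation (37 °C, 5% CO2) of HEK293T cells carrying luciferase-tagged ELG1; luciferase then measured by ONE-Glo luminescence after 30 min at RT.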
FLuc modulator = qHTS profiling assay for firefly luciferase inhibitor/activator using purifed enzyme and Km concentrations of substrates (counterscreen for miR-21 project). purified FLuc, Km substrates, luminescence inhibition. Potency, µM (top dose mostly 57.5 µM), for inactives: top-dose activity change, negative = inhibition, most hits filed as inhibitors. 6.9% of 360,000 active;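 further: plate controls were vehicle for no effect and reference inhibitor for full effect; nearly all actives have a fitted effect of over 55% in size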
Target sequence (P08659 whole entry, looked up): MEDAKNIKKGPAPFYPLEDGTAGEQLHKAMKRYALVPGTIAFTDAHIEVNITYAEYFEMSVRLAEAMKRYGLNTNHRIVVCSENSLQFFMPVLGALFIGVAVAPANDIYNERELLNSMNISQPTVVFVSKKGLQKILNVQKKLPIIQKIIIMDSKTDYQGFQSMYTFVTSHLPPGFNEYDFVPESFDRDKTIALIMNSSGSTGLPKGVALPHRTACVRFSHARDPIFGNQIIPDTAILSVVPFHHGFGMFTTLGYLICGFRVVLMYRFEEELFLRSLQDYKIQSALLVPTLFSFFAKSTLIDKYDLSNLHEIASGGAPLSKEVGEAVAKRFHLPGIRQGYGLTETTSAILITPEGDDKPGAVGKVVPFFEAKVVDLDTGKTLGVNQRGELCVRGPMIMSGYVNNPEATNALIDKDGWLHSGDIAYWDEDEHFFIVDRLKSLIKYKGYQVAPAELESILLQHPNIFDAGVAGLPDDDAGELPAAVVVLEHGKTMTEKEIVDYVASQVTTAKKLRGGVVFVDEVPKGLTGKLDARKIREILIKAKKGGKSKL
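Purified P. pyralis luciferase (10nM final) with 10uM D-luciferin and 10uM ATP (Km levels) in 50mM Tris acetate pH 7.5, 10mM Mg acetate, 0.01% Tween-20, 0.05% BSA; qHTS 6-point titration, ~60 µM downward; luminescence read.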
SMN2 splice enh = qHTS Assay for Enhancers of SMN2 Splice Variant Expression; HEK293 SMN2-luciferase splicing reporter, luminescence, 30-36 h; Potency, µM (highest dose often 46.1 µM), without a hit: top-dose activity change, positive = activation, usual class: activators; 2.8% of 210,000 active; AID 1458, 2008; further: % of control where 0% means no effect; nearly all actives have a fitted effect of over 55% in size
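HEK293 cells carry an SMN2 minigene-luciferase reporter in which exon 7 inclusion puts luciferase in frame. Cells were seeded at 2000 cells/well, attached for 10-12 hours, then exposed to compounds for 30-36 hours at 37C before ONE-Glo luminescence.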
The depositor's hits bear a star; u = inconclusive; x = no result given. In the library only some 7.5% were active in any assay of this set; here they are far more common. The call rests on the fitted dose curve; in most records, active means well fitted curve in the direction sought with a large enough effect; inconclusive means small, poorly fitted or top-dose-only effect, or another doubt; inactive means no such curve, though single readings can be large; an effect the other way counts as inactive or inconclusive. Potency means the concentration at half of the fitted maximal effect.

SMILES | Luc counter | Rab9 prom act | NPC1 prom act | ELG1 genotoxic | FLuc modulator | SMN2 splice enh
CC(=O)Nc1ccc(S(=O)(=O)Nc2cc(C)cn(Cc3ccccc3)c2=O)cc1 | x | 3% | -1% | -10% | 4% | x
Cc1ccccc1C(=O)Nc1nc(-c2nnn(-c3ccc(C(C)C)cc3)c2C)ns1 | x | x | x | x | -6% | x
O=C(CSc1ccsc1[N+](=O)[O-])NCCc1ccc(Cl)cc1 | 2% | -8% | 2% | 0% | -1% | -13%
COc1ccc(C(=O)N/N=C/c2cccnc2)cc1 | x | 21% | u | u | 15µM* | x
Cc1ccccc1/C=N/NC(=O)c1cccnc1 | x | 0% | -2% | 8% | u | x
c1csc(-c2csc(-c3cccs3)n2)c1 | -2% | u | 20% | 21µM* | 12µM* | 3%
COCCOC(=O)c1c(C)oc2ccc(OC(=O)c3ccco3)cc12 | 2% | -2% | -4% | 7% | 24µM* | 8%
CCS(=O)(=O)c1ccccc1C(=O)N1CCN(c2nc3ccccc3s2)CC1 | x | x | x | x | -4% | x
O=C(CCN1C(=O)c2ccccc2C1=O)Nc1ccc(-c2nc3ccccc3s2)cc1 | x | 0.4µM* | 1.3µM* | 10µM* | u | x
CCOc1ccc2nc(NC(=O)C(CC)Sc3nc(C)cc(=O)[nH]3)sc2c1 (stereo unspecified) | 0% | u | 28% | u | 24µM* | 36%
Cc1ccc(CSc2ncc(Cl)c(C(=O)Nc3nnc(C)s3)n2)cc1 | x | x | x | x | 15µM* | -4%
N[C@H](C(=O)O)C1C(C(=O)O)C1C(=O)O (stereo partly specified) | x | x | x | x | x | 14%
O=C(NCCNC(=O)c1cc(Cl)ccc1Cl)c1ccccn1 | x | 4% | 2% | 2% | -1% | x
O=C(NCc1cc([N+](=O)[O-])ccc1O)c1cccnc1Sc1ccccc1Cl | x | -5% | -5% | -8% | 15µM* | x
Cc1noc(C)c1COc1cccc(C(=O)Nc2ccc3c(c2)OCO3)c1 | -8% | 17% | 5% | 25% | u | 26%
O=C(Cc1ccccc1)NCCSCc1ccco1 | 1% | 29% | -1% | 7% | -20% | -5%
COc1ccc2nc(N3CCN(C(=O)C4COc5ccccc5O4)CC3)sc2c1 (stereo unspecified) | x | 2µM* | 2.8µM* | 9% | 6µM* | x
Cc1[nH]nc(-c2ccc(O)cc2O)c1-c1nc2ccccc2s1 | -2% | 0% | 0% | 19% | -13% | -20%
COc1cc(/C=C2/NC(=O)N(c3cccc(Cl)c3)C2=O)ccc1O | -5% | -4% | -13% | 8% | 7% | x
Cc1cccnc1NC(=O)CCC(=O)c1cccs1 | x | -1% | -1% | 0% | 0% | x
CCc1nn2cc(C(=O)c3cc(Cl)ccc3O)cnc2c1-c1ccc(F)cc1 | 3% | -5% | -1% | -11% | 2% | -32%
C[C@H](NC(=O)OC(C)(C)C)C(=O)N/N=C/c1cccc2nccnc12 | x | -3% | 1% | 1% | 5% | x
Cc1ccc(NC(=O)CN2C(=O)S/C(=C\c3ccc(-c4cccc(C(=O)O)c4C)o3)C2=O)cc1 | 16% | 4% | 0% | 2% | u | 13%
N#Cc1cnn(-c2nc3sc4c(c3c(=O)[nH]2)CCCC4)c1N | 6% | -5% | 18% | 8% | 6µM* | 2%
C/C(=N\Nc1nc2ccccc2[nH]1)c1ccc2c(c1)OCCO2 | x | -5% | -38% | -4% | 6µM* | x
SMILES | Luc counter | Rab9 prom act | NPC1 prom act | ELG1 genotoxic | FLuc modulator | SMN2 splice enh
O=C(Nc1ccc(NC(=O)c2ccccc2F)cc1)c1cccs1 | x | 3.5µM* | u | u | -15% | x
COC(=O)c1c(NC(=O)COc2ccc(C)cc2Br)sc2c1CCCC2 | x | x | x | x | -3% | -1%
O=C(NCc1ccccc1)Nc1cccn(Cc2ccccc2)c1=O | -2% | -7% | 1% | -2% | 11µM* | -18%
Cc1nc(NC(=S)NC(=O)c2ccccc2)sc1C | x | 3.2µM* | 4µM* | u | u | x
Cc1cccc(NC(=O)CN2CCN(C(=O)c3ccc(-c4nc5ccccc5s4)o3)CC2)c1C | x | 18% | 11% | -2% | 24µM* | x
CCOC(=O)c1c(NC(=O)Nc2ccc(Cl)cc2)sc(C)c1C | 0% | -4% | -5% | 5% | 5% | -5%
Cc1cccc(NC(=O)CCc2nnc3ccc(NCc4ccco4)nn23)n1 | x | -5% | 0% | 5% | -1% | x
CCN1CCN(c2ccc(NC(=O)c3ccc(Br)o3)cc2)CC1 | x | u | u | 16µM* | 17µM* | x
O=C1N[C@H](Cc2ccccc2)C(=O)N1Cc1cccc2ccccc12 | -1% | x | x | x | x | -2%
CC(C)NC(=O)CSc1nnc(-c2ccc(C(C)(C)C)cc2)n1C | -2% | -2% | -3% | 1% | u | 8%
Cc1ccc(Cl)cc1NC(=O)CN1CCN(S(=O)(=O)N2CCC(C)CC2)CC1 | x | 0% | 0% | -10% | 0% | x
COc1ccc(NC(=O)CCc2c(C)nn(-c3ccc(N4CCCC4)nn3)c2C)cc1Cl | x | x | x | x | 21µM* | x

Assay outcomes (PubChem BioAssay)
